Measurements taken from the supplement of paper PMC10849652.
The full data set covers some 7,900 targets. This sample favours those with a hit. About 0.6% of all pairs of compound and target were hits. A number with no mark means an inactive call.

Assays:
Test in all cases: log2 fold change, soluble protein after heating vs DMSO (PISA); higher = thermal stabilisation; K562 cells, 10 uM, 30 min; active = over 0.2 and 3.5 SD of the protein, either way, in both replicates (recomputed)
[1] = compound: CC1=C(C=C(C=C1)NC(=O)C2=CC(=CC=C2)C(C)(C)C#N)NC3=CC4=C(C=C3)N=CN(C4=O)C
Summary of the method: (§1)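 K562 cells at 2×10^6 cells/mL were exposed to 10 μM compound for 30 min, then aliquots were heated for 3 min across 48°C-58°C, pooled, and extracted in PBS containing 0.5% NP-40 at 4°C. The supernatant after 21,000xg for 90 min was taken as soluble protein and measured by TMTpro 16plex LC-MS/MS with channel sums equalised. Thermal stability is reported relative to control samples, with values from duplicates. Fold changes are given on a log2 scale.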

[2] = compound: CC1=C(C=C(C=C1)NC(=O)C2=CC(=CC=C2)N(C)C)NC(=O)C3=CC=C(C=C3)O
Summary of the method: as §1

[3] = compound: CC1=CC=C(C=C1)SC2=C3C=C(SC3=CN=C2)C(=O)N
Summary of the method: as §1

[4] = compound: CC1=NC(=CC=C1)C2=C(N=C(N2)C(C)(C)C)C3=CC4=NC=CN=C4C=C3
Summary of the method: as §1

Nexturastat A = compound: CCCCN(Cc1ccc(C(=O)NO)cc1)C(=O)Nc1ccccc1 [Nexturastat A]
Summary of the method: as §1

vemurafenib = compound: CCCS(=O)(=O)Nc1ccc(F)c(C(=O)c2c[nH]c3ncc(-c4ccc(Cl)cc4)cc23)c1F [vemurafenib]
Summary of the method: as §1

[5] = compound: CCCS(=O)(=O)Nc1ccc(F)c(C(=O)c2c[nH]c3ncc(Cl)cc23)c1F
Summary of the method: as §1

[6] = compound: CCCc1cc(C)[nH]c(=O)c1CNC(=O)c1cc(-c2ccnc(N3CCN(C)CC3)c2)cc2c1cnn2C(C)C
Summary of the method: as §1

givinostat = compound: CCN(CC)Cc1ccc2cc(COC(=O)Nc3ccc(C(=O)NO)cc3)ccc2c1 [givinostat]
Summary of the method: as §1

barasertib = compound: CCN(CCCOc1ccc2c(Nc3cc(CC(=O)Nc4cccc(F)c4)[nH]n3)ncnc2c1)CCOP(=O)(O)O [barasertib]
Summary of the method: as §1

[7] = compound: CC[C@@H]1C(=O)N(C)c2cnc(Nc3ccc(C(=O)NC4CCN(C)CC4)cc3OC)nc2N1C1CCCC1
Summary of the method: as §1

volasertib = compound: CC[C@@H]1C(=O)N(C)c2cnc(Nc3ccc(C(=O)N[C@H]4CC[C@H](N5CCN(CC6CC6)CC5)CC4)cc3OC)nc2N1C(C)C [volasertib]
Summary of the method: as §1

[8] = compound: CC[C@H](C)N1C=C(C2=C(C=C(C=C21)C3=CN=C(C=C3)N4CCNCC4)C(=O)NCC5=C(C=C(NC5=O)C)C)C
Summary of the method: as §1

epoxomicin = compound: CC[C@H](C)[C@@H](C(=O)N[C@@H]([C@@H](C)O)C(=O)N[C@@H](CC(C)C)C(=O)[C@]1(CO1)C)NC(=O)[C@H]([C@@H](C)CC)N(C)C(=O)C [epoxomicin]
Summary of the method: as §1

[9] = compound: CCn1c(C(=O)N(C2CC2)C2CC2)cc2c3c(ncn3C)c(Nc3cc(C)n(C)n3)nc21
Summary of the method: as §1

[10] = compound: CCn1cc(-c2ccnc3[nH]c(-c4cccc(CN(C)C)c4)cc23)c(-c2ccc(NC(=O)N(C)C)cc2)n1
Summary of the method: as §1

[11] = compound: CN(C)CC(=O)Nc1ccc2[nH]c(=O)c3ccccc3c2c1
Summary of the method: as §1

rosiglitazone = compound: CN(CCOC1=CC=C(C=C1)C[C@H]2C(=O)NC(=O)S2)C3=CC=CC=N3 (racemic) [rosiglitazone]
Summary of the method: as §1

[12] = compound: CN1C2=C(C3=C1C(=O)N(N=C3)CC4=CC(=CC=C4)N)SC(=C2)S(=O)C
Summary of the method: as §1

[13] = compound: CN1CCC(CNc2ccc3ncc(-c4cccc(OC(F)(F)F)c4)n3n2)CC1
Summary of the method: as §1

Chain of UniProt O95568 (O95568 whole entry, looked up): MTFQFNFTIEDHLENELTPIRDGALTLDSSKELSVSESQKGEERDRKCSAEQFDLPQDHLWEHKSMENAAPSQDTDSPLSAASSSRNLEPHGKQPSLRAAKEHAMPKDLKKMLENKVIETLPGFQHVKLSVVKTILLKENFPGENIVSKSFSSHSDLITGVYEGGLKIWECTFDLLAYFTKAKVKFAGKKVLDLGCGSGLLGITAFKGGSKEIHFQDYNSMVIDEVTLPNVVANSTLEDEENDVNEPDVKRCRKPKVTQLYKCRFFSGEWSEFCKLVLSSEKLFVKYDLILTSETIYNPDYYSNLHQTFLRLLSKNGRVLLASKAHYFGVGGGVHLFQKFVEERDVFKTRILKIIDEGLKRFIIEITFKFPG
Chain of UniProt Q13123 (Q13123 whole entry, looked up): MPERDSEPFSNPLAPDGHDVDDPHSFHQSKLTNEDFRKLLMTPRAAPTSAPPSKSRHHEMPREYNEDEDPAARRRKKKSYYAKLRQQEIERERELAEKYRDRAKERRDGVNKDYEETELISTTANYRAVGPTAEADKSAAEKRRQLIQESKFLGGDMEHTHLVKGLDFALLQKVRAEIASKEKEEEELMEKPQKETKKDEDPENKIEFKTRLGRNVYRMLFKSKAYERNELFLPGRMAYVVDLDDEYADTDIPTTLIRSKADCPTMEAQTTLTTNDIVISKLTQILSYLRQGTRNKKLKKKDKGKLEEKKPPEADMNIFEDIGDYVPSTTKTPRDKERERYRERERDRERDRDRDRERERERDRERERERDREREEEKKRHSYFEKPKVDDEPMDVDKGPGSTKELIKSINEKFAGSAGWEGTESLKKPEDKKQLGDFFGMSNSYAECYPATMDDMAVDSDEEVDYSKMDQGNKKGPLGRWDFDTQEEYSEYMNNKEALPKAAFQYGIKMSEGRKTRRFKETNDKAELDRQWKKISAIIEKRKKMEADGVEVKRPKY
Chain of UniProt Q8NC56 (Q8NC56 whole entry, looked up): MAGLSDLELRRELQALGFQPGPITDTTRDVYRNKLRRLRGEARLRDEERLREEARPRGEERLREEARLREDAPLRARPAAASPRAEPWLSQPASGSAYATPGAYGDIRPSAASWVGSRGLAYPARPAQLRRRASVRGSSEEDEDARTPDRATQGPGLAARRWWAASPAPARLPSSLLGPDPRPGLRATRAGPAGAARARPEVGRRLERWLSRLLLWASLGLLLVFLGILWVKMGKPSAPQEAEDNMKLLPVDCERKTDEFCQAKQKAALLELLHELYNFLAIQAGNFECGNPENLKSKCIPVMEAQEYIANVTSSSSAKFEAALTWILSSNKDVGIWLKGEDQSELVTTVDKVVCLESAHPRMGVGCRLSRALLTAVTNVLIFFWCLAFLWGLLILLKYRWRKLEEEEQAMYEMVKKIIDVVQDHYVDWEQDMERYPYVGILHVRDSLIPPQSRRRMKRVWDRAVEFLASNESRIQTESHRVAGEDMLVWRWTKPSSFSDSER
Chain of UniProt Q8IYU8 (Q8IYU8 whole entry, looked up): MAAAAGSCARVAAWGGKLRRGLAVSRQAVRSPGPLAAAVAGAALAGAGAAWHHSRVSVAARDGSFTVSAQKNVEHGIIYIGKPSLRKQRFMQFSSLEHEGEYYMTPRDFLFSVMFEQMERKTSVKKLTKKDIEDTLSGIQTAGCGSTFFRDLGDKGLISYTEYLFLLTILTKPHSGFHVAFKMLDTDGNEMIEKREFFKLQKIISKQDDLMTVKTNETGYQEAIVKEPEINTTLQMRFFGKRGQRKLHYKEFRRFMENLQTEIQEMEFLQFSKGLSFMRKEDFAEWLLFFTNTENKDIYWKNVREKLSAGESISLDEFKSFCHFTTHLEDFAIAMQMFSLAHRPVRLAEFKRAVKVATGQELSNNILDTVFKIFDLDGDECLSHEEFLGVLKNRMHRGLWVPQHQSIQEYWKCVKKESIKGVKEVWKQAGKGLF
Chain of UniProt O95373 (O95373 whole entry, looked up): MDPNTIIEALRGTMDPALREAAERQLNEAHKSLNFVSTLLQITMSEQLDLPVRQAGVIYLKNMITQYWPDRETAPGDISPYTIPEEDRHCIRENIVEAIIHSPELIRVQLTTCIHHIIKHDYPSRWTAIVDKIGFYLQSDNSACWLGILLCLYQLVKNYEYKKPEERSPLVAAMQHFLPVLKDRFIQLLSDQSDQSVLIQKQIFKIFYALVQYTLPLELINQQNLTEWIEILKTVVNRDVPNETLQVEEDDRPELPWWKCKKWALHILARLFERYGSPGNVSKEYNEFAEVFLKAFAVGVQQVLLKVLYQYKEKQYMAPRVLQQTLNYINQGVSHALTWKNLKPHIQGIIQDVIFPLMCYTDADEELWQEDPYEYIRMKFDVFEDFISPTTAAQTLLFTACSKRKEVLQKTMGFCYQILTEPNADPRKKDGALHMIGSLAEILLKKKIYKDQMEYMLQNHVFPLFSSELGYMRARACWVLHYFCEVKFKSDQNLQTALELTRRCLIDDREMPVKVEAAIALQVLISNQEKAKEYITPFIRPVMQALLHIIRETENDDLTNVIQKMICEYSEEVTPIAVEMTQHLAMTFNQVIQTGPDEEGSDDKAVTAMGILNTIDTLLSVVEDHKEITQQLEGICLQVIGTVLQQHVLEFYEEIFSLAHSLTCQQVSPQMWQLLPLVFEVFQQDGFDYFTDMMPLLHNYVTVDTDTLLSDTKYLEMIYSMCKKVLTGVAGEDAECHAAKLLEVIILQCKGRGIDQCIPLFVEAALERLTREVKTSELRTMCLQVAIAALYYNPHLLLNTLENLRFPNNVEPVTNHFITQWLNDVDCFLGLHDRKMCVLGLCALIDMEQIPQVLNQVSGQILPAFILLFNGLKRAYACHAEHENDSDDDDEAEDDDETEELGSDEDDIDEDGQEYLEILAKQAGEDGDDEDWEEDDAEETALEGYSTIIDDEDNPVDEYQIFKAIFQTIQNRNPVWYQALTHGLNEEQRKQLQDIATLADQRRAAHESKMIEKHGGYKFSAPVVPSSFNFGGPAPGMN
Chain of UniProt Q16891 (Q16891 whole entry, looked up): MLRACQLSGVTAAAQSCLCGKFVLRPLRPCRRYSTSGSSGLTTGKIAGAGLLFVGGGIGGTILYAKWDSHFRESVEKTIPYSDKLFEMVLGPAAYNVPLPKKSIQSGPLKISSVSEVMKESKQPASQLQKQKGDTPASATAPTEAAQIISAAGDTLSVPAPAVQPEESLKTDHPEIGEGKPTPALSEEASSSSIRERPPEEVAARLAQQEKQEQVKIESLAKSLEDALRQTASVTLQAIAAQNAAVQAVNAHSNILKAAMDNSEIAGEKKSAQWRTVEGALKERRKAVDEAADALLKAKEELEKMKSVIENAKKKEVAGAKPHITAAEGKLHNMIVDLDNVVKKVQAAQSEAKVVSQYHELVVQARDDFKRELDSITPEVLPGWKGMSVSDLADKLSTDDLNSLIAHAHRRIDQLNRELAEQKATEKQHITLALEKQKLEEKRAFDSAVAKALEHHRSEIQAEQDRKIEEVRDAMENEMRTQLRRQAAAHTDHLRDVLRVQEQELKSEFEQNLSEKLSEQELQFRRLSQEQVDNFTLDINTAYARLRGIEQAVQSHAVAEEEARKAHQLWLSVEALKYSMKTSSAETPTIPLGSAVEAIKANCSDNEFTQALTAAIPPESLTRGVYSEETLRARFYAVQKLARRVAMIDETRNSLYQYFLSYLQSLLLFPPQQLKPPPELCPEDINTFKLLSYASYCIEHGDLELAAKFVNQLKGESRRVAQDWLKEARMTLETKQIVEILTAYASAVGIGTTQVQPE
Chain of UniProt Q02750 (Q02750 whole entry, looked up): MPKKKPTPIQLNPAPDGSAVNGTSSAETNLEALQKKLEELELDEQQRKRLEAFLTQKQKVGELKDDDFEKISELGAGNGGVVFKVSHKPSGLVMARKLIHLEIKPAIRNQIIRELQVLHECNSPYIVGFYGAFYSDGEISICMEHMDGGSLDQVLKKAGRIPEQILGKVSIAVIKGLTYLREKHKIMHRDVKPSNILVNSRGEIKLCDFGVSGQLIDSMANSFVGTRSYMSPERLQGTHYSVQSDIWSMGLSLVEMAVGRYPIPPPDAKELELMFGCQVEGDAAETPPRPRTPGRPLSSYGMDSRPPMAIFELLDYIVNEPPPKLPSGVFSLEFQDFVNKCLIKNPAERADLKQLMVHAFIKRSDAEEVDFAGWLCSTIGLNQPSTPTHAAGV
Chain of UniProt Q8WWC4 (Q8WWC4 whole entry, looked up): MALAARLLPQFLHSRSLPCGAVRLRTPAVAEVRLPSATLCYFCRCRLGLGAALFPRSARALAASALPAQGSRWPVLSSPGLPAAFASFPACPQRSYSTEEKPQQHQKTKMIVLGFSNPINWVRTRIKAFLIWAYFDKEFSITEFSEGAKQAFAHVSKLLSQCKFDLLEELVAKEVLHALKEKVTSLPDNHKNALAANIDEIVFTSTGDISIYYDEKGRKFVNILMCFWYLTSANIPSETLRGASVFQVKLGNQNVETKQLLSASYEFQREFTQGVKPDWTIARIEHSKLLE
Chain of UniProt P45984 (P45984 whole entry, looked up): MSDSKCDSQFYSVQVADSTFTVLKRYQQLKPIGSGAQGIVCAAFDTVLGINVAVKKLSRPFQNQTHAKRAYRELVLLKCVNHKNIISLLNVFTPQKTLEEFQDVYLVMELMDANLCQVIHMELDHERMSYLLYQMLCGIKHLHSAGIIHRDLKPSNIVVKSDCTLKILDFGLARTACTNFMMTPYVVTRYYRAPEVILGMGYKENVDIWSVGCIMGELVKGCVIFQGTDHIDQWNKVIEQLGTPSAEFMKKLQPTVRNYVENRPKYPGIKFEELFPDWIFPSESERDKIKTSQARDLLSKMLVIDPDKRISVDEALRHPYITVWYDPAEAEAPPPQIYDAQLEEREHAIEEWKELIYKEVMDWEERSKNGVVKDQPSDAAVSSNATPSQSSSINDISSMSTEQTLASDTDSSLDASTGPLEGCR

Target | log2 fold change [1] | log2 fold change [2] | log2 fold change [3] | log2 fold change [4] | log2 fold change (Nexturastat A) | log2 fold change (vemurafenib) | log2 fold change [5] | log2 fold change [6] | log2 fold change (givinostat) | log2 fold change (barasertib) | log2 fold change [7] | log2 fold change (volasertib) | log2 fold change [8] | log2 fold change (epoxomicin) | log2 fold change [9] | log2 fold change [10] | log2 fold change [11] | log2 fold change (rosiglitazone) | log2 fold change [12] | log2 fold change [13]
MAP2K1 (UniProt Q02750) | -0.013 | 0.001 | 0.029 | 0.049 | -0.061 | -0.009 | 0.018 | 0.129 | 0.007 | 0.005 | -0.017 | -0.058 | 0.024 | 0.053 | -0.006 | -0.092 | 0.032 | 0.029 | -0.06 | -0.113
LEMD2 (UniProt Q8NC56) | -0.068 | -0.02 | 0.038 | 0.051 | -0.002 | -0.001 | 0.045 | 0.002 | -0.022 | 0.017 | -0.212 | -0.422 (active) | 0.034 | -0.002 | -0.02 | 0.028 | 0.091 | 0.023 | -0.006 | -0.338 (active)
IGFBP2 (UniProt P18065) | -0.154 | 0.173 | 0.201 | 0.349 | 0.106 | 0.262 | -0.003 | -0.409 | 0.056 | 0.012 | -0.319 | -0.614 | -0.167 | -0.707 | -0.275 | 0.158 | 0.003 | 0.083 | 0.323 | -0.638
MAIP1 (UniProt Q8WWC4) | -0.022 | -0.005 | 0.083 | 0.088 | -0.033 | 0.034 | 0.057 | -0.034 | 0.001 | -0.002 | -0.086 | -0.098 | -0.023 | -0.068 | 0.034 | -0.015 | 0.026 | -0.001 | -0.052 | -0.396 (active)
IMMT isoform 2 (UniProt Q16891) | 0.053 | 0.074 | -0.05 | 0.002 | -0.155 | -0.006 | 0.018 | 0.325 | 0.045 | 0.081 | -0.043 | -0.046 | -0.002 | -0.052 | 0.074 | -0.031 | 0.086 | -0.009 | 0.067 | 0.249
IK (UniProt Q13123) | 0.032 | 0.039 | -0.035 | -0.026 | 0.093 | 0.086 | -0.002 | 0.036 | 0.021 | 0.047 | -0.136 | -0.366 (active) | 0.02 | 0.125 | -0.053 | 0.069 | -0.034 | 0.02 | 0.145 | -0.035
ILF2 (UniProt Q12905) | 0.036 | -0.032 | -0.031 | -0.041 | 0.084 | 0.028 | -0.042 | 0.032 | -0.02 | -0.119 | 0.277 | 0.281 | 0.029 | -0.186 | -0.018 | 0.2 | -0.053 | -0.099 | 0.16 | 0.352
MAP4K4 isoform 3 (UniProt O95819) | -0.166 | 0.013 | 0.022 | 0.012 | 0.033 | -0.007 | 0.028 | -0.02 | 0.017 | -0.012 | -0.082 | -0.316 (active) | 0.011 | 0.047 | 0.017 | -0.184 | 0.012 | 0.058 | 0.001 | -0.299 (active)
LARP1 (UniProt Q6PKG0) | 0.01 | 0.032 | -0.035 | 0.029 | 0.142 | -0.033 | -0.03 | 0.046 | 0.012 | -0.006 | 0.098 | 0.071 | 0.047 | -0.034 | 0.061 | 0.016 | -0.054 | 0.014 | 0.131 | 0.025
MAPK9 (UniProt P45984) | 0 | -0.011 | -0.078 | 0.044 | -0.057 | -0.005 | -0.07 | 0.034 | 0.038 | -0.022 | -0.055 | -0.087 | 0.006 | -0.005 | -0.004 | 0.03 | 0 | 0.04 | -0.038 | -0.071
LMNA (UniProt P02545) | -0.023 | 0.095 | -0.026 | -0.002 | -0.022 | 0.088 | 0.014 | -0.027 | 0.014 | -0.004 | 0.008 | -0.15 | 0.01 | -0.014 | -0.022 | 0.057 | 0.009 | -0.025 | -0.006 | 0
KTN1 (UniProt Q86UP2) | -0.071 | -0.051 | 0.014 | -0.002 | 0.141 | 0.012 | 0.027 | 0.034 | 0.022 | 0.033 | 0.039 | -0.242 | 0.028 | 0.037 | 0.091 | 0.084 | 0.006 | -0.009 | 0.127 | -0.006
MICU2 (UniProt Q8IYU8) | 0.022 | 0.067 | 0.091 | 0.05 | 0.198 | 0.053 | 0.183 | 0.042 | -0.009 | 0.079 | -0.135 | -0.118 | 0 | 0.067 | 0.005 | -0.046 | 0.007 | -0.017 | 0.097 | -0.309 (active)
IWS1 (UniProt Q96ST2) | -0.083 | 0.007 | -0.015 | -0.02 | 0.029 | 0.046 | -0.003 | -0.017 | 0.051 | 0.002 | 0.048 | 0.034 | 0.029 | 0.006 | -0.14 | 0.021 | 0.046 | 0.029 | 0 | -0.054
METTL18 (UniProt O95568) | -0.026 | 0.018 | -0.032 | 0.028 | -0.164 | 0.014 | 0.05 | -0.042 | -0.245 | 0.012 | 0.02 | -0.159 | 0.032 | -0.058 | 0.08 | 0 | 0.006 | 0.062 | 0.005 | 0.015
IPO7 (UniProt O95373) | 0.004 | -0.007 | 0.035 | 0.035 | 0.009 | 0.025 | 0.081 | -0.007 | 0.009 | 0.047 | -0.248 (active) | -0.542 (active) | 0.067 | -0.007 | 0.008 | -0.038 | 0.051 | 0.067 | -0.011 | -0.248 (active)
